Test results: PubChem BioAssay AID686979 (National Center for Advancing Translational Sciences (NCATS), 2013)
“And” between values parts separate entries of the source, which are not always exact repeats. Equal entries are not always repeated. About 50,000 (12%) of roughly 420,000 compounds were called active. About 26% were inconclusive and are not listed. This is one part of a sample in which actives are shown more often than they occur. Calls come from the whole dose curve; as a rule, active = well fitted inhibition curve with a large enough effect; inconclusive = small, poorly fitted or top-dose-only effect; inactive = flat fitted curve, though single readings scatter.

Assay: qHTS for Inhibitors of human tyrosyl-DNA phosphodiesterase 1 (TDP1): qHTS in cells in presence of CPT; note: nearly all actives have a fitted effect of over 55% in size
Settings: chicken DT40 Tdp1-/-;hTDP1 cells + 20 nM CPT, ATP luminescence, 48 h; series mostly up to 46.2 µM; activity change, negative = growth inhibition: at the top concentration
Summary of the method: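 Chicken DT40 Tdp1-/- cells complemented with human TDP1, 400 cells/well, exposed to compounds plus 20 nM camptothecin for at least 48 h at 37 C; viability read as ATP content by CellTiter-Glo luminescence.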
% is set by controls: 0 for no effect and ±100 for the full control effect; potency is the fitted concentration of half-maximal effect.

Structure (SMILES)	Potency	activity change, negative = growth inhibition
COc1ccc([N+](=O)[O-])cc1N(CC(=O)Nc1ccccc1C(=O)N1CCOCC1)S(C)(=O)=O		9.2% (inactive)
O=C(COc1ccc(Cl)cc1)Nc1ccc2oc(=O)ccc2c1		3.91% (inactive)
Cc1c(Br)c([N+](=O)[O-])nn1C(C)C(=O)Nc1nccs1 (configuration not stated)		-29.9% (inactive)
CCN(CC)c1ccc(/C=N/NC(=O)CNC(=O)c2cccnc2)cc1		31.8% (inactive)
COc1ccccc1S(=O)(=O)c1c(C)cc(C)[nH]c1=O		0.0555% (inactive)
CCCOc1ccc(C2c3c(-c4ccccc4O)n[nH]c3C(=O)N2Cc2cccnc2)cc1 (configuration not stated)	23.1 µM (active)	
Cc1noc(C)c1CSCC(=O)Nc1nc2ccc(Oc3ccccc3)cc2s1		-8.95% (inactive)
COc1cccc(CNS(=O)(=O)c2csc(C(N)=O)c2)c1		-15.7% (inactive)
CNC(=O)Nc1cc(C(C)(C)C)no1	16.4 µM (active)	
Cc1cccc(NC(=O)C2CC(=O)OC23CCCC3)c1 (configuration not stated)		-2.24% (inactive)
Cc1ccc(-c2cc(=O)c3ccc(F)cc3[nH]2)cc1	18.4 µM (active)	
COc1ccc(N2CCN(S(=O)(=O)c3cc(Br)cnc3N)CC2)cc1		20.1% (inactive)
COc1cc(C(=O)N/C(=C\c2cn(C)c3ccccc23)C(=O)N2CCOCC2)cc(OC)c1OC		12.5% (inactive)
COc1ccc(S(=O)(=O)n2nc(C)c(S(=O)(=O)N3CCOCC3)c2C)cc1		-1.57% (inactive)
Cc1ccc2occ(/C=N/NC(=O)c3ccccc3C)c(=O)c2c1	16.4 µM (active)	
O=C(CSc1nc2ccc([N+](=O)[O-])cc2[nH]1)c1ccc(Cl)cc1		-27% (inactive)
CC(C)C(=O)Nc1nnc(Sc2ccc(N(C)C)cc2)s1		-0.75% (inactive)
CN(C)C(=O)N1CCNCC1		-3.78% (inactive)
Cc1ccccc1-c1nc(CS(=O)(=O)CC(=O)NC(C)c2ccccc2)c(C)o1 (configuration not stated)	16.4 µM (active)	
COc1cc(CN2CCC(C(N)=O)CC2)ccc1OCc1ccccc1		-6.41% (inactive)
CCN(CC)c1ccc2c(Nc3ccccc3)c(C=O)c(=O)oc2c1		-5.69% (inactive)
CC(C)CCn1cnc2c1c(=O)n(CC(=O)NC(N)=O)c(=O)n2Cc1ccccc1		-21.6% (inactive)
CCN1CCCC1CNC(=O)c1cc2cc(OC)c(OC)cc2[nH]1 (configuration not stated)		-12.6% (inactive)
CC1Cc2[nH][nH]c(=O)c2C(C2CC2)O1 (configuration not stated)		-8.46% (inactive)

Structure (SMILES)	Potency	activity change, negative = growth inhibition
Nc1ccc(C(=O)Nc2ccccc2N)cc1	2.37 µM (active) and 5.8 µM (active)	
Cc1ccc(/C=N/NC(=O)CN2CCN(Cc3ccccc3)CC2)s1		11.8% (inactive)
Cn1c(Cc2cccs2)nnc1SCC(=O)Nc1ccccc1		-14.6% (inactive)
COC(=O)c1ccc(C)c(NC(=O)C2CC(=O)N(C3CCCC(C)C3C)C2)c1 (configuration not stated)		-28.8% (inactive)
O=C(Nc1ccc(S(=O)(=O)Nc2nccs2)cc1)c1cccc(S(=O)(=O)N2CCOCC2)c1		-2.77% (inactive)
COc1ccccc1-n1c(C)nc2cc(C(=O)NCc3ccc4c(c3)OCO4)ccc21		-2.89% (inactive)
COc1ccc(N2c3ccccc3CN(Cc3ccccc3)[C@@H](C)[C@H]2Cc2ccc(-c3ccccc3)cc2)cc1	23.1 µM (active)	
Nc1ccc(C(=O)NCc2ccccc2)cc1		-1.18% (inactive)
CSc1nc2c(c(=O)[nH]1)C(c1cccc(Cl)c1Cl)CC(=O)N2 (configuration not stated)		5.31% (inactive)
Cc1cc(C)c(S(=O)(=O)N2CCC(C(=O)OCc3c(C)noc3C)CC2)c(C)c1		3.58% (inactive)
COc1ccc2occ(C(=O)c3ccc(N=C(C)N(C)C)cc3)c2c1	16.4 µM (active)	
O=c1[nH]c2cccnc2n(CCNc2ncc(C(F)(F)F)cc2Cl)c1=O		5.87% (inactive)
CC1(C2CC2)NC(=O)N(CC(=O)N2CCN(c3ccccc3F)CC2)C1=O (configuration not stated)		-21.8% (inactive)
COCCCNC(=O)CSc1nc2ccc(N3CCOCC3)cc2c(=O)n1CCc1ccccc1	16.4 µM (active)	
O=C(CN1C2=NCCN2c2ccccc21)c1cccs1		-13.6% (inactive)
Cc1ccc(C2(C(F)(F)F)N=C3Sc4cc(C)cc(C)c4N3C(=O)N2)cc1 (configuration not stated)		-24% (inactive)
Cc1ccc(S(=O)(=O)N2CCN(c3ncnc4ccccc34)CC2)cc1	461 nM (active) and 1.58 µM (active)	
CCc1noc(C)c1C(=O)OCC(=O)c1ccc(NC(=O)CC(C)C)cc1	20.6 µM (active)	
COc1ccc(-c2cc(=O)oc3cc(OCC(=O)N[C@@H](Cc4c[nH]c5ccccc45)C(=O)O)ccc23)cc1		16.5% (inactive)
O=C(c1ccc2c(c1)N(Cc1ccccc1F)C(=O)c1ccccc1S2(=O)=O)N1CCOCC1		-19% (inactive)
O=C(COC(=O)c1cc[n+]([O-])cc1)Nc1ccc(Cl)c(C(F)(F)F)c1		-26% (inactive)
CC(=O)Nc1ccc(Nc2ncnc3c2nnn3Cc2ccccc2Cl)cc1		17.7% (inactive)
O=S(=O)(c1ccc(Br)cc1)c1nnn2c1nc(NC1CCCCCC1)c1sccc12		-0.255% (inactive)
